Bioassay records as filed in PubChem.
GAA inh = inhibitors of human lysosomal alpha-glucosidase; P10253; purified human GAA, 4-MU-alpha-glucoside fluorescence; Potency, µM (highest dose often 76.9 µM), for inactives: at the highest dose activity change, negative = inhibition, hits mostly inhibitors; 200,000 compounds, 0.005% hits; AID 1466;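 also: potency is read from the fitted curve at half-maximal effect; plate controls were uninhibited enzyme wells for no effect and no-enzyme background for full effect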
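Enzyme (4 nM final) mixed with compound (up to 77 uM), then 4-MU-alpha-D-pyranoside (400 uM final) added; 20 min at room temperature, pH 5.0. Reaction stopped at pH 10, fluorescence read, AC50 derived by Hill fit.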
aGlu spleen mod = lysosomal alpha-glucosidase (human) modulation. P10253. Potency, µM (titrated, usually from 79.9 µM), inactives show at the highest dose activity change, negative = inhibition, usual class: inhibitors. 240,000 compounds, 0.006% hits. human spleen homogenate, 4-MU-alpha-glucoside fluorescence;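 also: potency is read from the fitted curve at half-maximal effect; 0% = enzyme with vehicle and -100% = no enzyme basal signal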
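Human spleen homogenate (1 ug) with 4-methylumbelliferyl-alpha-D-glucopyranoside (1 mM final) in 50 mM citrate/phosphate pH 5.0, 0.01% Tween-20; 40 min at 37 C. Stopped at pH 10; 4-MU fluorescence Ex 365/Em 440 nm; AC50 by Hill fit.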
FBPA coupling cs = inhibits coupling enzyme system, counter-screen for aldolase hits | 290,000 compounds, 0.67% hits | AID 2472 | coupling enzyme system counterscreen, AmpLite Red fluorescence | activity change, negative = inhibition, % at 58.2 µM, hits read low; in the data active = activity change below about -30%
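Compounds tested against the coupling enzymes alone at 57.5 uM final; readout was AmpLite Red fluorescence (525/598 nm) after 20 min at RT.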
B2AR arrestin = beta2AR (human) beta-arrestin recruitment activity; beta-arrestin recruitment to beta2AR, cell-based reporter; Potency, µM (doses to about 46.1 µM), for inactives: top-dose activation, hits mostly activators; 330,000 compounds, 0.02% hits;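 also: potency is read from the fitted curve at half-maximal effect; 0% = DMSO controls and full agonism = EC100 isoproterenol or metaproterenol; nearly all actives have a fitted effect of over 65% in size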
Target sequence (P07550 whole entry, looked up): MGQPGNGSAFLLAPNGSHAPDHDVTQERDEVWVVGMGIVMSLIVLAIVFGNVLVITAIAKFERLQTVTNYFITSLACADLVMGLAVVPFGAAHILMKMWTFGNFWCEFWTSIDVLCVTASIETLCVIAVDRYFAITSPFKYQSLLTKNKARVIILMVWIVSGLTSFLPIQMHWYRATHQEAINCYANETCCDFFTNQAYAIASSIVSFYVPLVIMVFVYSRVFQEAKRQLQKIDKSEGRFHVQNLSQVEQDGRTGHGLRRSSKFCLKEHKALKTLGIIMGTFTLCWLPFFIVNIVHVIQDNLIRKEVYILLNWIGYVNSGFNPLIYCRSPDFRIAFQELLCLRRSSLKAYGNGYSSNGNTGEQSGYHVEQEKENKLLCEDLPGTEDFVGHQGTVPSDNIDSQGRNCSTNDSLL
GAA glycogen mod = inhibitors or activators of human alpha-glucosidase glycogen cleavage | Potency, µM (titrated, usually from 76.4 µM), for the others: at the highest dose activity change, negative = inhibition, hits mostly inhibitors | recombinant GAA, glycogen substrate, Amplex Red glucose oxidase fluorescence | 300,000 compounds, 0.38% hits | P10253;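 also: potency is read from the fitted curve at half-maximal effect; 0% = full enzyme reaction and -100% = no-enzyme basal signal; the screen sought inhibitors and activators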
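Recombinant enzyme (4 nM final) with compounds titrated up to 77 uM and bovine liver glycogen (30 ug) in citrate pH 5.0, 0.01% Tween-20, 37 C 40 min. Released glucose detected by Amplex Red/glucose oxidase (Ex 573/Em 610); AC50 from Hill fits.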
The depositor's hits bear a star; ? = inconclusive; . = no result shown; ! = not confirmed by another sample; [ ] = dose if it differs, or a comment. Hits are enriched below; roughly 0.85% of the tested compounds scored in any of these assays. Unless noted, calls follow the shape of the dose curve; as a rule, active = well fitted curve in the direction sought with a large enough effect; inconclusive = small, poorly fitted or top-dose-only effect, or another doubt; inactive = no such curve, though single readings can be large; an effect the other way counts as inactive or inconclusive. Unless noted, % is scaled to controls: 0 for no effect and ±100 for the full control effect.

SMILES	GAA inh	aGlu spleen mod	FBPA coupling cs	B2AR arrestin	GAA glycogen mod
O=C(c1ccc2c3c(cccc13)CC2)C1CCCN(Cc2cccnc2)C1 (configuration not stated)	-1%	0%	-1	0%	11%
CCOCCCNC(=O)C1CCN(c2nn3cc(-c4ccc(F)cc4)nc3s2)CC1	.	.	.	.	16%[76.3 µM]
COc1ccc(-c2c(C#N)c(SCC(=O)Nc3cccc(Cl)c3)nc(C)c2C(=O)Nc2ccccc2)cc1OC	.	.	.	.	-1%[76.3 µM]
CN(C)c1ccc(N/C=C/C(=O)C(C)(C)C)cc1	-3%	-2%	-29	0%	?
COc1cccc2c1C(=O)c1c(O)c3c(c(O)c1C2=O)C[C@@](O)(C(=O)CO)C[C@@H]3OC1C[C@@H](N)[C@H](O)[C@H](C)O1 (some centres not stated)	.	4%	-23	.	.
Cc1cc(C)c(-c2cc([C@H](C)O/N=C\[C@@H](C)[C@H](OCc3ccccc3)C(C)C)on2)c(C)c1	.	1%[17.4 µM]	1	.	.
Cc1ccc(-n2c(C)cc(C(=O)CSc3nncs3)c2C)cc1	-14%	0%	-33*	2%	14%
CC1(c2ccc(OC(F)F)cc2)NC(=O)N(CC(=O)N2CCN(C(=O)c3ccco3)CC2)C1=O (configuration not stated)	.	.	.	0%	.
COc1ccc(NC(=O)NS(=O)(=O)c2ccc(C)cc2)c(OC)c1	0%	10%	-1	0%	25µM*
Cc1cc(O)c(Sc2ncn[nH]2)cc1NS(=O)(=O)c1ccc(Cl)cc1	.	.	.	3%	.
O=C(NCCO)Nc1ccc2nc(-c3ccco3)c(-c3ccco3)nc2c1	12%	-4%	-36*	0%	-25%
Oc1ccc(C2=Nn3c(nnc3-c3ccco3)SC2)cc1O	1%	-4%	-1	1%	16µM*
COc1ccc(C(=O)/C=C(\C)Nc2ccc3c(c2)OCO3)cc1	-13%	3%	.	0%	35µM*
CC#CCC1(C(=O)OC)C(=O)NC[C@H]1c1ccccc1 (some centres not stated)	.	-10%	4	.	.
C=CCN(C(C(=O)OC)C(C)C)S(=O)(=O)CCl (configuration not stated)	.	-8%	1	.	.
Cc1cc2c(cc1S(=O)(=O)CCC(=O)N1CCC(C)CC1)OCC(=O)N2	.	.	.	.	-19%[76.3 µM]
COc1ccc2oc(C(=O)Nc3nc(C)cs3)c(C)c2c1	.	.	.	0%	.
CCOc1cc(C2C3=C(CCCC3=O)NC3=C2C(=O)CCC3)cc(Cl)c1O	-4%	-12%	-8	2%	35µM*
CN(C(=O)Nc1ccccc1)C1CCS(=O)(=O)C1 (configuration not stated)	-2%	0%	2	-2%	5%
CC(=O)Nc1ccc(S(=O)(=O)NC2=C(N3CCN(C)CC3)C(=O)c3ccccc3C2=O)cc1	.	.	-52*	0%	-4%[76.3 µM]
COc1cccc(C2=Nn3c(nnc3-c3ccccc3C)SC2)c1	.	-2%	-32*	.	.
Nc1ccccc1Nc1cc(-c2ccccc2)[nH]n1	1%	9%	-1	0%	7.9µM*
Oc1ccc(NC(=S)Nc2ccccc2)cc1	3%	-2%	4	3%	11µM*!
COc1ccc(/C=N/Nc2nnc(C)n2N)cc1OC	-6%	8%	-40*	0%	?
CCc1cccc(NC(=O)C(Cc2ccccc2)NS(=O)(=O)c2ccc3c(c2)c(=O)n(C)c(=O)n3C)c1 (configuration not stated)	.	.	.	.	4%[76.3 µM]
SMILES	GAA inh	aGlu spleen mod	FBPA coupling cs	B2AR arrestin	GAA glycogen mod
CCN1CCc2c(sc(N)c2C(N)=O)C1	-3%	9%	-15	0%	?
COCOc1ccc(OC)cc1C(=O)/C=C/c1ccc(OC)c(Br)c1	.	-1%	1	.	.
Cc1cccc(Nc2cc(C)c3c(O)cccc3n2)c1C	-2%	-1%	-6	0%	10µM*
COc1cccc(-c2nc(SCC(=O)NC3CCCC3)c(-c3ccccc3)[nH]2)c1	.	.	.	.	-8%[76.3 µM]
CN(C)c1cc(Cl)c2nonc2c1N	.	2%	-30*	1%	13µM*
Fc1ccc(-c2nnc(CSc3nnc4ccccn34)o2)cc1	-3%	2%	3	4%	3%
CCC(=O)N(CC)C1=C(O)c2ccccc2C(=O)C1=O	-4%	-3%	-61*	0%	10%
Oc1ccc2ccccc2c1CNc1cnc2ccccc2c1	?	12%	-46*	0%	-7%
CCN(CC)C(=O)c1cc([N+](=O)[O-])cc2c1-c1ccc([N+](=O)[O-])cc1C2=C(C#N)C#N	.	-1%	-34*	0%	3%
Cc1noc(C)c1-c1ccc2ncnc(NC(C)c3ccccc3)c2c1 (configuration not stated)	.	-1%	0	.	.
C=CC1=C2C=C(C3CC3)N(C3CCCCC3)C=C2C(=O)C(C)(OC(=O)c2ccco2)C1=O (configuration not stated)	.	6%[17.4 µM]	-43*	.	.
COCCCn1c(-c2ccco2)nc2ccccc2c1=O	-9%	-14%	0	0%	-2%
COc1ccc(NC2CC(=O)NC2=O)cc1 (configuration not stated)	-4%	-1%	-1	0%	11µM*
C/C(CC(=O)Nc1ccc(Cl)c(Cl)c1)=N\NC(N)=S	-12%	-10%	-3	5%	7.9µM*
COc1ccc(Nc2nc3c([nH]2)c(=O)[nH]c(=O)n3C)cc1	-2%	-4%	0	-1%	10µM*
Cc1ccc(NC(=S)Nc2cccc3cnccc23)cc1C	13%	2%	-44*	0%	-17%
N#Cc1c(/N=C/C=C/c2ccccc2)sc2c1CCCC2	2%	-20%	2	0%	12µM*
Cc1nc(N2CCOCC2)c2nc(-c3ccccc3)n(CCCN3CCCCC3C)c2n1 (configuration not stated)	.	6%	1	.	.
O=c1cc2c(=O)oc3cc(O)c(O)oc3c2c(O)c1O	-3%	4%	-12	0%	8.9µM*
CC(=O)Nc1ccc(OCC(=O)Nc2ccc(Cl)c(S(=O)(=O)N3CCOCC3)c2)cc1	.	.	.	0%	.
Cc1ccn2c(C(=O)NN=C3CCCCCCC3)c(C)nc2c1	11%	3%	0	0%	40µM*
CC(=O)NC(=O)Nc1sc(=S)n(C)c1C	-9%	1%	2	0%	?
c1cc2c3c(cccc3c1)C(N1CCOCC1)=N2	.	2%	-51*	-1%	11%
Clc1cccc(-c2nc3ccccn3c2Nc2ccc3c(c2)OCCO3)c1	.	.	.	.	4µM*
